Source: PubChem BioAssay (National Center for Advancing Translational Sciences (NCATS))
Most compounds without a hit are left out; they make up all but 19% or so of the library.
HT1080 IDH1KD tx = HT-1080 IDH1 knockdown cell toxicity (counter line). HT-1080 IDH1 knockdown viability, ATP luminescence, 48 h. Potency, µM (top dose mostly 46.1 µM), inactives show top-dose activity, negative = toxicity, actives largely listed as cytotoxic. 2% of 360,000 active;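 also: potency is read from the fitted curve at half-maximal effect; 0% = DMSO wells and -100% = cell-free medium wells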
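Assay cells: HT-1080 with IDH1 knockdown, 750 per well, RPMI/5% FBS. Exposure: 48 h at 37 °C following 2 h pre-incubation. Read: CellTiter-Glo luminescence; fitted concentration-response, curve class assigned.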
DT40 TDP1 no CPT = qHTS for Inhibitors of human tyrosyl-DNA phosphodiesterase 1 (TDP1): qHTS in cells in absence of CPT; DT40 Tdp1-/- hTDP1 cells, no CPT, ATP luminescence, 48 h; Potency, µM (doses to about 46.2 µM), without a hit: top-dose activity change, negative = growth inhibition, hits mostly inhibitors; 15% of 420,000 active; AID 686978, 2013; also: potency is read from the fitted curve at half-maximal effect; nearly all actives have a fitted effect of over 55% in size
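Luminescent ATP content (CellTiter-Glo) served as the growth readout. Knockout chicken DT40 cells expressing human TDP1 were exposed to compounds without camptothecin for a minimum 48 hr at 37 °C.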
DT40 TDP1 CPT = DT40-hTDP1 cell growth loss with CPT; 12% of 420,000 active; chicken DT40 Tdp1-/-;hTDP1 cells + 20 nM CPT, ATP luminescence, 48 h; Potency, µM (highest dose often 46.2 µM), inactives show top-dose activity change, negative = growth inhibition, actives largely listed as inhibitors; also: potency is read from the fitted curve at half-maximal effect; nearly all actives have a fitted effect of over 55% in size
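Chicken DT40 Tdp1-/- cells complemented with human TDP1, 400 cells/well, exposed to compounds plus 20 nM camptothecin for at least 48 h at 37 C; viability read as ATP content by CellTiter-Glo luminescence.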
ELG1 repair inh = blocks ELG1-dependent DNA repair in HEK293T cells; HEK293T ELG1-luciferase reporter, luminescence, 16 h; DNA damage induced by 5-fluorouridine; Potency, µM (doses to about 46.1 µM), inactives show at the top dose activity change, negative = inhibition, usual class: inhibitors; 2.3% of 330,000 active; AID 504467; also: potency is read from the fitted curve at half-maximal effect; nearly all actives have a fitted effect of over 55% in size
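Quantitative HTS, concentration-response format. 2,000 cells/well co-treated with 5-fluorouridine and compound, 16 hr in 5% CO2 at 37 °C; ONE-Glo luminescence read after 30 min.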
HT1080-NT tox = kills 2HG-producing HT-1080-NT fibrosarcoma cells; HT-1080-NT fibrosarcoma viability, CellTiter-Glo ATP luminescence, 48 h; Potency, µM (titrated, usually from 46.1 µM), for inactives: at the highest dose activity, negative = less viability, most hits filed as cytotoxic; 1.6% of 360,000 active;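 also: NT is the 2HG producing partner of a matched IDH1 knockdown line; potency is read from the fitted curve at half-maximal effect; 0% = DMSO-treated cells and -100% = media-only wells without cells; nearly all actives have a fitted effect of over 55% in size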
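Read-out is CellTiter-Glo luminescence after 10 minutes at room temperature, following 48 hours' compound treatment of HT-1080-NT cells (750 cells/well, RPMI, 5% FBS, 37 degrees C).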
IL1B secr inh = blocks inflammasome-driven IL-1 beta release | activity change, % at 57.5 µM | 4.7% of 360,000 active | THP-1 LPS/ATP IL-1B secretion, AlphaLISA, 16 h; active compounds read low | AID 743279; in the data active = activity change below about -50%; inconclusive = mostly about -30% to -49%
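THP-1 cells pretreated 1 hr with compounds (up to 57.5 uM final), then stimulated with LPS (250 ng/mL final) plus ATP (1.25 mM final); secreted IL-1B measured by AlphaLISA after 16 hr, decreased signal indicating inhibition.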
The depositor's hits bear a star; ? = inconclusive; . = not tested or not shown; [ ] = remark or other dose. Unless noted, calls follow the shape of the dose curve; as a rule, active = well fitted curve in the direction sought with a large enough effect; inconclusive = small, poorly fitted or top-dose-only effect, or another doubt; inactive = no such curve, though single readings can be large; an effect the other way counts as inactive or inconclusive. Unless noted, % is scaled to controls: 0 for no effect and ±100 for the full control effect.

SMILES | HT1080 IDH1KD tx | DT40 TDP1 no CPT | DT40 TDP1 CPT | ELG1 repair inh | HT1080-NT tox | IL1B secr inh
Cc1ccc(NC(=S)NNC(=S)Nc2ccc(C)cc2C)cc1 | -20.7% | 5.17µM* | 3.66µM* | -19.1% | -29.8% | -25.4
CCOC(=O)C1CCCN(C(=O)c2cc(-c3ccc(F)cc3)nc3ccccc23)C1 (stereo not drawn) | -8.6% | 14.6µM* | ? | -13.8% | ? | -13.6
COc1ccc(Nc2cc(C)c3c(O)cccc3n2)cc1 | ? | 10.3µM* | 20.6µM* | ? | ? | ?
Cc1sc(NC(=O)c2ccccc2)c(C(c2ccc(Cl)cc2)N2CCN(CCO)CC2)c1C (stereo not drawn) | ? | 25.9µM* | 23.1µM* | -14.1% | ? | -65.6*
O=C(CN(C(=O)CNS(=O)(=O)c1ccccc1)c1ccc(F)cc1)NCc1ccco1 | 8.2% | 1.6% | 18.3% | -4.8% | 11.4% | -6.6
O=C1CCc2cc(OCCCCc3nnnn3C3CCCCC3)ccc2N1 | 0.1% | 16.4µM* | ? | 0.0% | 1.3% | -7.3
C/C(=N\NC(=O)CNc1ccc(F)cc1)c1cc2ccccc2o1 | -22.4% | -16.3% | 7.6% | -17.2% | -18.8% | -26.4
CCOc1ccc(Nc2oc(-c3ccc(Cl)cc3)nc2C#N)cc1 | ? | 4.11µM* | ? | ? | -28.1% | -9.2
CC(C)CCNS(=O)(=O)c1cc2c3c(c1)CCN3C(=O)CC2 | 0.0% | 11.7% | 22.2% | ? | -0.9% | 8.2
CCN(CC)S(=O)(=O)c1ccc(NC(=O)CSc2nnc3c(n2)[nH]c2ccccc23)cc1 | 22.4µM* | 6.31µM* | 7.08µM* | . | 12.6µM* | .
Cc1cc(=O)n2nc(N3CCCC(C(=O)NCc4cccc(Br)c4)C3)sc2n1 (stereo not drawn) | 3.8% | 5.6% | -17.6% | 16.9% | -1.3% | -12.6
CCNc1ncc2nc(-c3cc(F)cc(F)c3)c(=O)n(C[C@H]3CCCO3)c2n1 | . | 10.5% | -8.3% | . | . | .
C[C@@]12CCC=C[C@H]1[C@H](c1ccc(C(F)(F)F)cc1)N(Cc1ccccc1)C2=O | -2.0% | 16.4µM* | ? | ? | -4.1% | 41.0
Cc1ccc2c(c1)C(c1ccccc1)N(C(=O)c1ccccc1[N+](=O)[O-])CC(=O)N2 (stereo not drawn) | -17.2% | 9.2µM* | 11.6µM* | 20.6µM* | 2.1% | 20.4
CCOC(=O)c1c(NC(=O)COC(=O)c2ccc(Cl)nc2)sc(C(=O)N(C)C)c1C | 2.2% | ? | 4.6% | -17.8% | 3.0% | -3.2
Cc1ccc(COc2ccc(CNCCCN3CCCCCC3=O)cc2)cc1 | -15.7% | 18.4µM* | ? | 12.1% | -28.6% | -63.8*
Cc1cccc(/C=N\NC(=O)c2ccccc2-n2cccc2)c1 | 6.1% | -9.6% | 10.9% | 0.4% | 10.0% | 15.5
O=C(CS(=O)c1ccccc1[N+](=O)[O-])Oc1ccc(Br)cc1 (stereo not drawn) | -8.6% | -16.7% | -19.3% | -3.1% | -13.7% | -62.4*
Cc1ccc(-n2cc(CNCCCn3cccn3)c(-c3cccc(C)c3)n2)cc1 | ? | 16.4µM* | 13µM* | -10.4% | ? | -99.2*
COC(=O)c1ccc(Nc2nc(-c3ccccc3Cl)nc3ccccc23)cc1 | . | 16.4µM* | ? | . | . | .
CC(=O)N1CCCc2ccc(NS(=O)(=O)c3ccccc3)cc21 | -7.6% | ? | -16.3% | ? | -0.2% | 34.7
CCN(CC(=O)NC(=O)NCc1ccco1)Cc1nc2ccccc2c(=O)[nH]1 | -2.7% | 4.61µM* | 4.61µM* | -3.5% | -3.0% | 6.8
COC(=O)C1=C(C(=O)OC)[C@@H]2N(C)c3ccc(OC)cc3[C@@]23C[C@@H](C(=O)OC)N(C(=O)c2cccs2)C3=N1 | 10.0% | -22.2% | -1.4% | -26.7% | 5.4% | 19.1
Nc1[nH]c(C(=O)c2ccccc2)c(-c2ccccc2Cl)c1C(=O)c1ccccc1 | -16.3% | ? | ? | . | -20.5% | 10.9
Cc1cc(Oc2ccc(-c3nnc(-c4ccccc4)o3)cc2[N+](=O)[O-])ccc1Cl | 10.3% | ? | ? | 13.9% | -0.7% | 0.0
SMILES | HT1080 IDH1KD tx | DT40 TDP1 no CPT | DT40 TDP1 CPT | ELG1 repair inh | HT1080-NT tox | IL1B secr inh
Clc1ccccc1Nc1nc(-c2ccncc2)nc2ccccc12 | -8.1% | 16.4µM* | 29.1µM* | ? | -3.6% | -1.9
Cc1sc2ncnc(N3CCC(C(=O)N(C)CC(=O)Nc4ccccc4Br)CC3)c2c1C | -18.6% | ? | ? | ? | -1.6% | ?
CCCNC(=O)COc1ccc2c(=O)c(Oc3ccccc3F)coc2c1 | 0.6% | ? | ? | -20.2% | 7.0% | 2.9
COc1cccc(CN(C)C[C@H]2OCc3cnnn3CCCC(=O)N([C@@H](C)CO)C[C@@H]2C)c1 | 12.8% | 4.8% | 2.7% | . | 7.6% | 19.5
CCOc1ccc(CCN2C(=S)N([C@@H](CC(C)C)CN3CCCC3CN3C(=S)NC[C@@H]3CC(C)C)C[C@@H]2CC(C)C)cc1 (stereo partly drawn) | 8.5% | 18.4µM* | ? | . | 8.1% | 26.2
COCCNc1oc(-c2ccc(OC)cc2)nc1C#N | . | -25.6% | -18.6% | . | . | .
CCN(CC)C(=O)[C@H]1C[C@H](CC(=O)NC/C=C(\C)CCC=C(C)C)C(=O)N2CCc3c([nH]c4cc(CCC(=O)N(C)C)ccc34)[C@]12C | -27.2% | 14.6µM* | 16.4µM* | ? | -15.2% | ?
COc1cccc(-c2nc(-c3ccc(NC(=O)Cc4ccccc4OC)cc3)no2)c1 | -4.1% | ? | ? | ? | -4.4% | -19.5
COc1cccc(-c2cnc(C(O)c3ccc(CN4CCCC4)cc3)[nH]2)c1 (stereo not drawn) | 7.8% | -10.3% | 2.2% | . | 5.2% | 3.8
Cn1c(SCC(=O)NCC2CCCO2)ncc(C(=O)Nc2ccccc2)c1=O (stereo not drawn) | -8.4% | 23.1µM* | 25.9µM* | ? | -17.9% | -74.4*
CCOc1ccc(CCNC(=O)COC(=O)c2[nH]c(C)c(C(C)=O)c2C)cc1OCC | ? | 20.6µM* | ? | . | -17.0% | -6.6
Cc1ccc(OCCCC(=O)N(C)CC(=O)Nc2ccccc2Br)cc1 | -16.0% | -17.7% | -13.1% | 8.3% | -11.7% | -55.4*
CSCCC(NC(=O)c1ccccc1)C(=O)N/N=C(\C)Cc1ccccc1 (stereo not drawn) | 1.4% | -3.6% | -16.2% | 16.3% | -4.1% | -12.1
CC(Oc1cccc(Cl)c1)C(=O)Nc1cc(S(=O)(=O)N2CCOCC2)ccc1N1CCCC1 (stereo not drawn) | 3.8% | ? | -27.1% | 4.3% | 16.3% | 4.2
COc1ccc(CCNC(=O)c2ccc(NC(=O)CC3SC(N4CCCC4)=NC3=O)cc2)cc1OC (stereo not drawn) | -0.5% | -1.0% | 1.6% | . | 0.2% | -16.6
COc1ccc(NC(=O)/C(=C\c2ccncc2)NC(=O)c2ccccc2)cc1 | 17.9% | -5.8% | 4.1% | -4.8% | 25.7% | 1.9
